This note sets out measurements from PubChem BioAssay (NCI).

The nature of test [1]: NCI Yeast Anticancer Drug Screen. Data for the rad50 strain (AID 155).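 Further: 0% = growth of vehicle-only cultures of the same strain.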 As to conditions: S. cerevisiae rad50 strain growth inhibition; at 50.0 µM; active compounds read high. Put shortly:
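Relative growth inhibition (compound vs vehicle) was measured in yeast with a defined repair-gene alteration.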

Test [2] in a line: NCI Yeast Anticancer Drug Screen. Data for the mec2-1 strain (AID 157). Conditions: S. cerevisiae mec2-1 strain, at 50.0 µM, active compounds read high. An outline of the steps:
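Strain: mec2-1 (DNA repair/cell cycle alteration). Compound exposure, then growth measured; inhibition expressed relative to vehicle.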

Test [3] in a line: NCI Yeast Anticancer Drug Screen. Data for the sgs1 mgt1 strain (AID 161).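 Further: 0% = growth of cultures given vehicle only.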 Conditions: S. cerevisiae sgs1 mgt1 strain, at 50.0 µM, active compounds read high. Put shortly:
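Test agents were incubated with a DNA-repair-mutant yeast strain. Growth was then read and compared against vehicle-treated controls.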

The nature of test [4]: NCI Yeast Anticancer Drug Screen. Data for the cln2 rad14 strain (AID 165).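 Further: 0% = growth equal to vehicle treated cultures.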 As to conditions: S. cerevisiae cln2 rad14 strain, at 50.0 µM, active compounds read high. An outline of the steps: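 Compounds are applied to the cln2 rad14 yeast strain, and growth is then compared with that of vehicle-treated cultures to give inhibition.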
Test [5] in a line: NCI Yeast Anticancer Drug Screen. Data for the bub3 strain (AID 167). As to conditions: S. cerevisiae bub3 mutant strain, at 50.0 µM, active compounds read high. An outline of the steps:
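Screening used yeast with an engineered genetic alteration affecting cell cycle control. Compound-exposed cultures were compared with vehicle cultures, and reduced growth was taken as inhibition.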

A short description of test [6]: NCI Yeast Anticancer Drug Screen. Data for the mlh1 rad18 strain (AID 175). As to conditions: S. cerevisiae mlh1 rad18 strain growth inhibition; at 50.0 µM; active compounds read high. Put shortly:
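Read-out is yeast growth inhibition, calculated against vehicle-only controls. The compound was applied to a strain engineered with DNA damage repair alterations.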

This is part of a sample that, as a whole, favours compounds with a hit. Of some 79,000 tested, about 15% had one in any assay. A number with no mark means an inactive call. The source made the active and inactive calls. No stated cut-off is given here; in the data, active means growth inhibition above about 70%; inactive means the rest.

Take `O=c1cc(CO)oc(C(Nc2cccc(Cl)c2)c2ccccc2)c1O` (configuration not stated): the growth inhibition in test [1] was 34.2%; in test [2], -4.65%; in test [3], 23.1%; in test [4], -15.2%; in test [5], 10.2%; in test [6], 21.1%.

In the case of `COc1cc(N=Nc2ccccc2)cc(/C=N\NC(=S)Nc2cccc(C)c2)c1O`, the growth inhibition was 35.2% in test [1]; 19.9% in test [2]; 29.8% in test [3]; 24.9% in test [4]; -8.15% in test [5]; 39.7% in test [6].

In the case of `O=C1Nc2c(Cl)cc(Cl)cc2C1=O`, the growth inhibition in test [1] was 7.9%; in test [2], 45.1%; in test [3] it was 37.7%; in test [4], -2.75%; in test [5] it was 38%; in test [6], 91.8% (active).

With `BrCCCCOc1ccccc1`, the growth inhibition in test [1] is 3.5%; in test [2], 2.65%; in test [3], -11.3%; in test [4], -4.25%; in test [5], -2.7%; in test [6] it was 2.7%.

As for `CN(C)CC(Oc1ccccc1)C(=O)c1ccccc1` (configuration not stated), the growth inhibition in test [1] is -3.2%; in test [2] it was -10.2%; in test [3] it was 29.8%; in test [4], -26.3%; in test [5], -16.9%; in test [6], -5.15%.

As for `COc1c2ccoc2nc2c(O)c3c(c(CC=C(C)C)c12)OCO3`, the growth inhibition in test [1] was -6.65%; in test [2] it was -7%; in test [3], -4.7%; in test [4], 16.2%; in test [5] it was -4.9%; in test [6], -2.95%.

Regarding `O=C(NNC(=O)C(Oc1ccccc1)c1ccccc1)C(Cl)Cl` (configuration not stated), the growth inhibition in test [1] is -9.5%; in test [2] it was 4.55%; in test [3] it was 0.55%; in test [4], -2.45%; in test [5] it was 10.3%; in test [6], 5.9%.

Take `Cn1c(Nc2ccccc2)c([N+](=O)[O-])c(=O)n(C)c1=O`: the growth inhibition was -11.8% in test [1]; -7.35% in test [2]; -5% in test [3]; -18.2% in test [4]; -2.15% in test [5]; -27.6% in test [6].

In the case of `Cc1nnc(Nc2ccc(Cl)c(Cl)c2)s1`, the growth inhibition was -6.95% in test [1]; -20% in test [2]; 26.8% in test [3]; 12.3% in test [4]; 11.3% in test [5]; 4.75% in test [6].

With `CC(C)(CO)C(Cl)C(=O)NCCC(=O)O` (configuration not stated), the growth inhibition in test [1] is -6.05%; in test [2], -14.9%; in test [3] it was -13%; in test [4], -2%; in test [5], 15.7%; in test [6] it was -13.4%.

On to `O=C(c1ccccc1)c1ccc(OCCOc2ccc(C(=O)c3ccccc3)cc2)cc1`, for which the growth inhibition was -0.7% in test [1]; -1.7% in test [2]; 2.15% in test [3]; -15.1% in test [4]; 3.9% in test [5]; -13.2% in test [6].

Regarding `COC(=O)[C@H](Cc1ccc(OC(C)(C)C)cc1)N[C@H](C)C(=O)N[C@@H](Cc1ccccc1)C(=O)OCc1ccccc1`, the growth inhibition is 35.5% in test [1]; 35.1% in test [2]; 50.1% in test [3]; 67% in test [4]; 62.4% in test [5]; 57% in test [6].

For the compound `COC(=O)c1nc(N)nc(C(=O)OC)c1C(=O)c1ccco1`, the growth inhibition in test [1] was 3.95%; in test [2], -4.25%; in test [3], 30.3%; in test [4] it was -3.7%; in test [5], 1.55%; in test [6] it was 26.5%.

On to `O=CN(Cc1cnccn1)Cc1cnccn1`, for which the growth inhibition in test [1] was -2.8%; in test [2], 7.3%; in test [3] it was -6.75%; in test [4], -33.1%; in test [5] it was 7%; in test [6], -14.2%.

As to `CC(C)(C)C1CCC2c3c([nH]c4ccccc34)C3C(=O)N(c4cc(Cl)ccc4Cl)C(=O)C3C2C1` (configuration not stated), the growth inhibition is 18% in test [1]; 0.75% in test [2]; -4.05% in test [3]; 5.4% in test [4]; 6.3% in test [5]; 0.9% in test [6].

For `C=CCCCN(c1ccc(C(=O)OCC)cc1)S(=O)(=O)c1ccc(C)cc1`, the growth inhibition in test [1] was 28.3%; in test [2], -11.4%; in test [3] it was 12.1%; in test [4], 12.7%; in test [5], -6.1%; in test [6], 4.2%.

Turning to `Cn1c2ccccc2c2[nH]c3ccccc3c(=O)c21`, the growth inhibition in test [1] is 54.5%; in test [2] it was 16.4%; in test [3], -15.1%; in test [4], -8.95%; in test [5] it was -11.4%; in test [6], 28.6%.

`CC(=O)COc1ccccc1[N+](=O)[O-]`: the growth inhibition in test [1] is 9.65%; in test [2] it was 0%; in test [3] it was 8.15%; in test [4], 8.95%; in test [5] it was 1.3%; in test [6], 15.8%.

For the compound `Cc1ccc(S(=O)(=O)OC2=C/C(=N\c3onc(C)c3C)c3ccccc3C2=O)cc1`, the growth inhibition was -41.6% in test [1]; -19.4% in test [2]; -27.9% in test [3]; -5.4% in test [4]; -15% in test [5]; -19.3% in test [6].

With `Nc1ccc(OCC(O)N2C(=O)c3ccccc3C2=O)cc1` (configuration not stated), the growth inhibition in test [1] is -46.2%; in test [2] it was -39.5%; in test [3], -32.9%; in test [4] it was 14.4%; in test [5], 29.9%; in test [6] it was -17.9%.

On to `O/N=C1/C2C=CC(C2)C1Cl` (configuration not stated), for which the growth inhibition in test [1] is 1.35%; in test [2], -5.75%; in test [3], 11.7%; in test [4], 13.7%; in test [5], -10.1%; in test [6] it was -16.9%.

Regarding `O=C(NNC(=O)c1ccccc1F)c1ccc2ccccc2c1`, the growth inhibition is -15.3% in test [1]; -13.3% in test [2]; -8.75% in test [3]; -2.5% in test [4]; -2.1% in test [5]; -6.55% in test [6].

Consider `O=C(O)c1nc(-c2ccc(S(=O)(=O)O)cc2)[nH]c1C(=O)O`, for which the growth inhibition in test [1] was -7.15%; in test [2] it was -0.25%; in test [3], 14%; in test [4], -24.8%; in test [5], -6.05%; in test [6], -3.6%.

Regarding `NC(=S)CNC(=O)c1ccccc1`, the growth inhibition was -28.6% in test [1]; -33.1% in test [2]; -29.3% in test [3]; -9.55% in test [4]; -11.8% in test [5]; 9.6% in test [6].

For `Oc1c(Cl)cc(N=Cc2ccc(N(CCCCl)CCCCl)cc2)cc1Cl`, the growth inhibition in test [1] was 92.6% (active); in test [2], 14.7%; in test [3], 94.8% (active); in test [4] it was 92% (active); in test [5] it was -13.6%; in test [6], 80% (active).

For the compound `O=C(Nc1ccc(Br)cc1)C(=O)C(C(=O)c1ccc(Cl)c(Cl)c1)C1OC(=O)c2ccccc21` (configuration not stated), the growth inhibition was 59.1% in test [1]; 42.5% in test [2]; 36.6% in test [3]; 64.5% in test [4]; 47.3% in test [5]; 36.7% in test [6].

Turning to `Nc1c(Cl)ncnc1NCCCCCO`, the growth inhibition in test [1] was -5.35%; in test [2], -4%; in test [3], -8.75%; in test [4] it was -23.7%; in test [5] it was -6.95%; in test [6] it was -1.95%.

Regarding `COC(=O)c1c2c(cc3c1CC1(Cc4ccccc4C1)C3)CCC2`, the growth inhibition in test [1] is 1.15%; in test [2], 11.6%; in test [3] it was 17%; in test [4], 0.6%; in test [5], 2.6%; in test [6], 18.6%.

As to `CCCCCCCCCCCCCCCCS(=O)(=O)N/N=C(/c1ccccc1Cl)N1CCOCC1`, the growth inhibition is -10.6% in test [1]; -35.4% in test [2]; -7.1% in test [3]; 16.4% in test [4]; -22.6% in test [5]; -6.75% in test [6].

As to `O=C1c2ccccc2C(=O)N1Cc1ccc(CN2C(=O)c3ccccc3C2=O)cc1`, the growth inhibition in test [1] is -9%; in test [2], -3.75%; in test [3], -16%; in test [4], -12.2%; in test [5], -1.55%; in test [6] it was -11.1%.

With `O=C1C=CC(=Nc2ccc(OC(=O)c3ccccc3)cc2)C=C1`, the growth inhibition in test [1] was 9.9%; in test [2], -4.95%; in test [3], 1.45%; in test [4] it was -35%; in test [5], -3.8%; in test [6], 9.35%.

Regarding `O=C(O)c1c(Br)c(Br)c(Br)c(Br)c1C(=O)Nc1ccccc1F`, the growth inhibition in test [1] is 7%; in test [2] it was -3.3%; in test [3], 7.55%; in test [4], 20.2%; in test [5], 4%; in test [6], 12.4%.

`C=C=CON1CCCCC1`: the growth inhibition in test [1] was -16%; in test [2], 14.9%; in test [3], -24.9%; in test [4], -5%; in test [5], -12.7%; in test [6], -0.6%.

`CC1(C)SCCNC1=O`: the growth inhibition in test [1] is 3.35%; in test [2], 8.45%; in test [3], 8.8%; in test [4] it was 11.8%; in test [5] it was 15.8%; in test [6] it was 4.75%.

In the case of `COc1ccc(C(C)c2cc3c(cc2OCCO)OCO3)cc1` (configuration not stated), the growth inhibition is 8.35% in test [1]; 6.7% in test [2]; 44.3% in test [3]; 18.1% in test [4]; 41.8% in test [5]; 45.7% in test [6].

`CCc1nnc2ncccn12`: the growth inhibition is -1.15% in test [1]; -10.9% in test [2]; 4.25% in test [3]; -5.95% in test [4]; 10.4% in test [5]; -2.9% in test [6].

For the compound `O=C(O)c1nc(N=Nc2ccc(S(=O)(=O)O)cc2)[nH]c1C(=O)O`, the growth inhibition in test [1] was 25.1%; in test [2], -4.85%; in test [3], 9.8%; in test [4], -30.7%; in test [5], -2%; in test [6], 21.2%.
